Screens (PubChem)
An excerpt weighted towards active compounds, which were near 9.2% of everything screened.
ELG1 repair inh – ELG1-dependent DNA repair inhibition | HEK293T ELG1-luciferase reporter, luminescence, 16 h; DNA damage induced by 5-fluorouridine | Potency, µM (top dose mostly 46.1 µM), for the others: at the highest dose activity change, negative = inhibition, hits mostly inhibitors | hit rate 2.3% among 330,000 | AID 504467; note: % is set by controls: 0 for no effect and ±100 for the full control effect; nearly all actives have a fitted effect of over 55% in size
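Step one: seed 2,000 cells per well. Step two: pin-transfer compound or DMSO alongside 5-fluorouridine. Step three: incubate 16 hr, 37 °C, 5% CO2. Step four: add ONE-Glo, wait 30 min, read luminescence.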
ELG1 genotox – inducers of genotoxicity in HEK293T ELG1-luciferase cells; Potency, µM (highest dose often 46 µM), without a hit: top-dose activity change, positive = activation, usual class: activators; AID 504466; HEK293T ELG1-luciferase reporter, luminescence, 16 h; hit rate 1.3% among 330,000; note: % of control where 0% means no effect; nearly all actives have a fitted effect of over 60% in size
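After overnight (16 hr) compound treatment at 37 °C, ELG1-luciferase HEK293T cells were lysed with ONE-Glo; luminescence quantified 30 min later at room temperature.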
NPC1 promoter act – activates the NPC1 promoter; Potency, µM (highest dose often 9.22 µM), inactives show at the top dose activation, actives largely listed as activators; Huh7 NPC1 promoter luciferase reporter, 24 h; hit rate 2.4% among 320,000; note: % of control where 0% means no effect; nearly all actives have a fitted effect of over 60% in size
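Stably transfected Huh7 (NPC1 promoter→luciferase), 1500 cells/well in Opti-MEM + 10% FBS, 2 h settle, then compound 24 h at 37 °C. Luminescence after 10 min with Amplite reagent.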
FLuc modulator – firefly luciferase modulation, counter-screen for miR-21 project; P08659; purified FLuc, Km substrates, luminescence inhibition; Potency, µM (series often up to 57.5 µM), inactives show at the top dose activity change, negative = inhibition, actives largely listed as inhibitors; hit rate 6.9% among 360,000; AID 588342;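 note: plate controls were vehicle for no effect and reference inhibitor for full effect; nearly all actives have a fitted effect of over 55% in size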
Target sequence (P08659 whole entry, looked up): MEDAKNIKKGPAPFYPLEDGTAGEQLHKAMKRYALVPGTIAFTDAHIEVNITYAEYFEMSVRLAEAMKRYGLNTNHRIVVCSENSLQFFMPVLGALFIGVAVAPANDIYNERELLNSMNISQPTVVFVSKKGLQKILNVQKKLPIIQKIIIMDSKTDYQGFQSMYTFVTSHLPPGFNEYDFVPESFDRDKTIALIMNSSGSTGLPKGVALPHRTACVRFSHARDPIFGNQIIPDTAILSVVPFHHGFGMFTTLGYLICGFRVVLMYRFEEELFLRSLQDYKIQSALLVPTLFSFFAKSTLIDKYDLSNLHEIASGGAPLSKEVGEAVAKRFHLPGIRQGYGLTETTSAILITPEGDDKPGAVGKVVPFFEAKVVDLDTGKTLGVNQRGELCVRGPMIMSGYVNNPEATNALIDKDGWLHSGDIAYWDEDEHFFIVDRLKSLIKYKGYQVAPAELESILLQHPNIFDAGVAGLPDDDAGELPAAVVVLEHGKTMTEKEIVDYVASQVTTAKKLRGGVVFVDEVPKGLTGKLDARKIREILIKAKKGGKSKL
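Purified P. pyralis luciferase, 10 nM final, with Km-level 10 uM D-luciferin and 10 uM ATP in 50 mM Tris acetate pH 7.5, 10 mM Mg acetate, 0.01% Tween-20, 0.05% BSA; 6-point qHTS titration about 60 µM downward; luminescence read.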
SMN2 splice enh – SMN2 splice variant enhancement; AID 1458; HEK293 SMN2-luciferase splicing reporter, luminescence, 30-36 h; hit rate 2.8% among 210,000; Potency, µM (highest dose often 46.1 µM), without a hit: at the top dose activity change, positive = activation, usual class: activators; note: % of control where 0% means no effect; nearly all actives have a fitted effect of over 55% in size
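HEK293 cells carry an SMN2 […]–luciferase reporter in which exon 7 inclusion puts luciferase in frame. Cells were plated 10-12 h before compound addition, then incubated 30-36 h at 37C. ONE-Glo luminescence was read; sodium butyrate at 4.5 mM final served as control.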
Rab9 prom act – activators of Rab9 promoter | AID 485297 | Huh7 Rab9 promoter-luciferase reporter, luminescence, 24 h | hit rate 2.8% among 320,000 | Potency, µM (top dose mostly 9.22 µM), for the others: at the top dose activation, negative = inhibition, hits mostly activators; note: % of control where 0% means no effect; nearly all actives have a fitted effect of over 60% in size
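Huh7 cells stably carrying Rab9 promoter–luciferase reporter, plated 1500 cells/well, compound added after 2 h and incubated 24 h at 37 °C; luciferase luminescence then read after 10 min with detection reagent.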
An asterisk follows results filed as active; [ ] = another dose, or the depositor's remark. Calls come from the whole dose curve; as a rule, active = well fitted curve in the direction sought with a large enough effect; inconclusive = small, poorly fitted or top-dose-only effect, or another doubt; inactive = no such curve, though single readings can be large; an effect the other way counts as inactive or inconclusive. Potency is the fitted concentration of half-maximal effect.

Screening CC(NC(=O)C12CC3CC(CC(C3)C1)C2)C(=O)N/N=C/C1=C(N2CCOCC2)C(=C\c2cccc([N+](=O)[O-])c2)/CC1 (centres undefined) returned ELG1 repair inh 6.5µM*, ELG1 genotox -3%, NPC1 promoter act -4%, FLuc modulator 1%, SMN2 splice enh 0% and Rab9 prom act -3%.
O=C(Cc1ccc(Cl)cc1)Nc1ccccc1C(=O)Nc1ccc(C(=O)O)cc1 was read as ELG1 repair inh inconclusive, ELG1 genotox 11%, NPC1 promoter act -6%, FLuc modulator -20%, SMN2 splice enh -6% and Rab9 prom act 0%.
`COc1cc(/C=C2/CCc3ccccc3C2=O)cc(OC)c1OC` gave ELG1 repair inh inconclusive, ELG1 genotox -6%, NPC1 promoter act 1%, FLuc modulator inconclusive, SMN2 splice enh -53% and Rab9 prom act -2%.
`Cc1cc(C)c2oc(-c3ccc(C)c(NC(=O)/C=C/c4ccco4)c3)nc2c1` gave FLuc modulator 21µM* and SMN2 splice enh -9%.
`Brc1ccc(-c2nc(N/N=C/c3cccnc3)c3ccccc3n2)cc1` gave ELG1 repair inh inconclusive, ELG1 genotox inconclusive, NPC1 promoter act 2.8µM*, FLuc modulator 0.21µM*, SMN2 splice enh 13µM* and Rab9 prom act 2.5µM*.
`CC(C)c1ccc(NC(=O)c2cn(C3CCCCC3)c(=O)c3c2c2ccccc2n3C)cc1` gave FLuc modulator 0% and SMN2 splice enh -8%.
For Nc1c(C(=O)Nc2ccc3c(c2)OCCO3)nnn1CCc1ccccc1 the results were ELG1 repair inh inconclusive, ELG1 genotox inconclusive, NPC1 promoter act -2%, FLuc modulator 15µM*, SMN2 splice enh inconclusive and Rab9 prom act 10%.
For O=C(Nc1ccccc1[N+](=O)[O-])c1cc2ccccc2nc1Cl the results were ELG1 repair inh 13%, ELG1 genotox 8%, NPC1 promoter act -3%, FLuc modulator 6% and Rab9 prom act 0%.
`COc1cccc(CNC(=O)c2cc3cc(C)ccc3n2C)c1` gave FLuc modulator -2%.
Screening Cc1[nH]n(C(N)=S)c(=O)c1N=Nc1cccc(Cl)c1 returned ELG1 repair inh inconclusive, ELG1 genotox inconclusive, NPC1 promoter act inconclusive, FLuc modulator 5.4µM* and Rab9 prom act inconclusive.
For C=CCSc1nsc(NC(=O)Nc2ccc(F)cc2)n1 the results were ELG1 repair inh inconclusive, ELG1 genotox -3%, NPC1 promoter act -15%, FLuc modulator 24µM* and Rab9 prom act -27%.
For Cc1ccc(OCC(=O)N/N=C\c2ccc(-c3cccc(C(=O)O)c3)o2)c(C)c1 the results were ELG1 repair inh inconclusive, ELG1 genotox 14%, NPC1 promoter act 12%, FLuc modulator 6.7µM*, SMN2 splice enh 29% and Rab9 prom act 13%.
Screening CCOC(=O)c1ccccc1NC(=O)N(C)CCc1c(C)nn(CC)c1C returned FLuc modulator -1%.
Screening O=C(Nc1sc2c(c1C(=O)O)CCC2)c1ccccc1Cl returned ELG1 repair inh -7%, ELG1 genotox -11%, NPC1 promoter act 0%, FLuc modulator inconclusive and Rab9 prom act -1%.
Screening O=C1c2ccccc2C(=O)N1/N=C/c1ccc(O)c(O)c1O returned ELG1 repair inh -6%, ELG1 genotox -7%, NPC1 promoter act -6%, FLuc modulator 17µM* and Rab9 prom act -5%.
Screening CCCCCCc1c(C)c2ccc(OCC(=O)N3CCC[C@H]3C(=O)O)c(C)c2oc1=O returned ELG1 repair inh -27%, ELG1 genotox 1%, NPC1 promoter act 0%, FLuc modulator 17µM* and Rab9 prom act -10%.
`Cc1cc([N+](=O)[O-])ccc1NC(=O)c1cc2ccccc2o1` gave ELG1 repair inh inconclusive, ELG1 genotox -4%, NPC1 promoter act inconclusive, FLuc modulator inconclusive and Rab9 prom act 2.5µM*.
For N[C@@H](C(=O)O)[C@@H](CC(=O)O)c1ccc(Cl)cc1 the results were SMN2 splice enh -4%.
Screening Cc1ccc(Nc2nc(CSc3nnc(-c4ccncc4)n3C)cs2)cc1 returned ELG1 repair inh inconclusive, ELG1 genotox inconclusive, NPC1 promoter act 3.2µM*, FLuc modulator 0.6µM* and Rab9 prom act 1.3µM*.
Cc1ccc(C(=O)COC(=O)c2cc(Cl)nc3ccccc23)cc1C was read as ELG1 repair inh -3%, ELG1 genotox 0%, NPC1 promoter act -6%, FLuc modulator 15µM*, SMN2 splice enh -6% and Rab9 prom act -7%.
Cc1nn(-c2ccccc2)c(N)c1N=Nc1ccc(Cl)cc1 was read as ELG1 repair inh inconclusive, ELG1 genotox inconclusive, NPC1 promoter act 2.5µM*, FLuc modulator 8.5µM*, SMN2 splice enh 22µM* and Rab9 prom act 2µM*.
O=C(NCc1cn2ccccc2n1)c1ccc2c(c1)OCO2 was read as ELG1 repair inh 1%, ELG1 genotox 1%, NPC1 promoter act -3%, FLuc modulator -1%, SMN2 splice enh -7% and Rab9 prom act 2%.
`COc1ccc2c(CNCCc3ccc(SC)cc3)c(C(=O)O)n(Cc3ccc(F)cc3)c2c1` gave FLuc modulator -1%.
O=C(Nc1ccc(NC(=O)c2ccccc2O)cc1)Nc1ccc(F)cc1F was read as ELG1 repair inh 7%, ELG1 genotox 0%, NPC1 promoter act 1%, FLuc modulator -7% and Rab9 prom act -1%.
`O=C(Nc1ccc2c(c1)OCO2)c1ccc(=O)[nH]n1` gave ELG1 repair inh inconclusive, ELG1 genotox 10%, NPC1 promoter act 28%, FLuc modulator inconclusive and Rab9 prom act inconclusive.
Screening COc1ccc(-n2c(=O)c3c4c(sc3n(Cc3c(F)cccc3Cl)c2=O)CN(C(C)=O)CC4)cc1OC returned FLuc modulator -2%.
O=C(Cc1cccs1)NCc1ccccc1Br was read as ELG1 repair inh inconclusive, ELG1 genotox inconclusive, NPC1 promoter act inconclusive, FLuc modulator 19µM* and Rab9 prom act 4µM*.
Screening O=C(NCCSc1ccccn1)c1ccc(Cl)cc1Cl returned ELG1 repair inh inconclusive, ELG1 genotox -10%, NPC1 promoter act 0.79µM*, FLuc modulator inconclusive, SMN2 splice enh 3.2µM* and Rab9 prom act 1.1µM*.
CCOC(=O)c1ccc(N=c2scc(C)n2CC)cc1 was read as ELG1 repair inh inconclusive, ELG1 genotox inconclusive, NPC1 promoter act inconclusive, FLuc modulator 11µM*, SMN2 splice enh 25µM* and Rab9 prom act 2µM*.
